Data: PubChem BioAssay (EPA / NIEHS)
Activity calls are given as the source filed them. The calls were made as follows: active = hit-call score of the fitted dose curve at least 0.9, where 1 is the maximum; inactive = score below 0.9.

read-out: Transforming Growth Factor (TGFB1), TGFB1 (gene 7040); test: LTEA_HepaRG_TGFB1: Life Technologies and Expression Analysis (LTEA) Assay for Transforming Growth Factor (TGFB1) Transporter using HepaRG (AID 2283533); settings: mRNA level, 48 h; actives raise or lower the signal
Outline: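 qRT-PCR readout of TGFB1 transcript in HepaRG lysates, normalized to three housekeeping genes; gain or loss of signal fitted relative to 0.5% DMSO vehicle. Exposure: 48 h, 8-point curve from 100 uM, duplicate wells.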

Structure (SMILES) | outcome | AC50
c1cc2ccc3cccc4ccc(c1)c2c34 | inactive | 
CC(C)(c1ccccc1)c1ccc(O)cc1 | inactive | 
CCOP(=S)(OCC)SCSC(C)(C)C | inactive | 
CCOC(=O)C(O)(c1ccc(Cl)cc1)c1ccc(Cl)cc1 | inactive | 
Nc1ccc(-c2ccc(N)cc2)cc1 | inactive | 
COS(=O)(=O)OC | inactive | 
CCCCCCCCCC[N+](C)(C)CCCCCCCCCC | inactive | 
O=C(O)C(F)(F)C(F)(F)C(F)(F)C(F)(F)C(F)(F)C(F)(F)C(F)(F)C(F)(F)C(F)(F)F |  | 23.3 µM (active)
Cc1cccc(C)c1N | inactive | 
CCCCCCCCCc1ccc(O)cc1 | inactive | 
O=NN(c1ccccc1)c1ccccc1 | inactive | 
CCCCCCCCOC(=O)c1ccccc1C(=O)OCCCCCCCC | inactive | 
Oc1ccc(C(c2ccc(O)cc2)(C(F)(F)F)C(F)(F)F)cc1 |  | 76.5 µM (active)
O=C(O)C(F)(F)C(F)(F)C(F)(F)C(F)(F)C(F)(F)F | inactive | 
NS(=O)(=O)C(F)(F)C(F)(F)C(F)(F)C(F)(F)C(F)(F)C(F)(F)C(F)(F)C(F)(F)F |  | 39.4 µM (active)
O=S(=O)(O)C(F)(F)C(F)(F)C(F)(F)C(F)(F)F | inactive | 

Structure (SMILES) | outcome | AC50
CC1=C2C[C@H]3[C@@H](CC=C4C[C@@H](O)CC[C@@]43C)[C@@H]2CC[C@]12O[C@@H]1C[C@H](C)CN[C@H]1[C@H]2C | inactive | 
CCC(C)(c1ccc(O)cc1)c1ccc(O)cc1 | inactive | 
CN(C)c1nc(=O)n(C2CCCCC2)c(=O)n1C | inactive | 
Cc1ccccc1O | inactive | 
C=CC(N)=O | inactive | 
Cc1cccc([N+](=O)[O-])c1 | inactive | 
Cc1ccc(O)c(C)c1 | inactive | 
CN(C)CCO | inactive | 
O=C(N[C@H]1CN2CCC1CC2)c1cc2ccoc2cn1 | inactive | 
O=S(=O)(O)C(F)(F)C(F)(F)C(F)(F)C(F)(F)C(F)(F)C(F)(F)F | inactive | 
Cc1cc(-c2ccc(N)c(C)c2)ccc1N | inactive | 
c1ccc(-c2ccccc2)cc1 | inactive | 
C1CC2OC2CC1C1CO1 (stereo unspecified) | inactive | 
Cc1ccccc1CO[C@@H]1C[C@@]2(C(C)C)CC[C@]1(C)O2 | inactive | 
CCC(C)c1cc([N+](=O)[O-])cc([N+](=O)[O-])c1O (stereo unspecified) | inactive | 
